In PubChem BioAssay (NCI):
This is part of a sample that, as a whole, favours compounds with a hit. Of some 83,000 tested, about 20% had one in any assay.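 Assay: single dose, 48 h. Readout: percent growth (0 = no net growth; negative = cell death). Active: <10.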 Unmarked numbers belong to inactive results. The source made the active and inactive calls.

Assays:
Assay in all cases: NCI-60 one-dose screen, 48 h (100 = growth as untreated, 0 = no growth, -100 = all killed)
Settings in all cases: 10 µM unless noted
DU-145 prostate = system: DU-145 prostate
K-562 leukemia = system: K-562 leukemia
MALME-3M melanoma = system: MALME-3M melanoma
MDA-MB-231 breast = system: MDA-MB-231 breast
RXF 393 renal = system: RXF 393 renal
SF-268 CNS = system: SF-268 CNS
SF-295 CNS = system: SF-295 CNS
SF-539 CNS = system: SF-539 CNS
UACC-257 melanoma = system: UACC-257 melanoma
M14 melanoma = system: M14 melanoma

SMILES	growth (DU-145 prostate)	growth (K-562 leukemia)	growth (MALME-3M melanoma)	growth (MDA-MB-231 breast)	growth (RXF 393 renal)	growth (SF-268 CNS)	growth (SF-295 CNS)	growth (SF-539 CNS)	growth (UACC-257 melanoma)	growth (M14 melanoma)
CSc1nc2c(c(=O)[nH]1)C(c1ccc(C)cc1)C=C(C(=O)O)N2 (stereo not given)	123%	110%	98.8%	136%	112%	115%	89.5%	106%	110%	99.8%
CC(C)(C)n1cc(-c2ccnc(NCCNS(=O)(=O)c3ccc(C(F)(F)F)cc3)c2)c(-c2cccc(O)c2)n1	75.7%	7.42% (active)	42.3%	46%	37%	56.6%	44.3%	54%	47.2%	44.7%
COc1ccc2[nH]c(C(=O)OCc3ccc4c(Cl)cc(Cl)c(O)c4n3)cc2c1	-98.2% (active)	-13.7% (active)	-79.9% (active)	-75.9% (active)	-93% (active)	-72.9% (active)	67.8%	-96.4% (active)	-77.3% (active)	-78.2% (active)
C=C1C(=O)O[C@H]2[C@H]1CC/C(Cn1cc(CNC(=O)/C=C/c3c[nH]c4ccccc34)nn1)=C\CC[C@@]1(C)O[C@@H]21	103%	23.6%	98%	99.7%	84%	93.5%	93.3%	80.4%	74.9%	84.3%
COc1cccc(-c2nc3sccn3c2-c2ccnc(NCCCNS(=O)(=O)c3ccc(C(F)(F)F)cc3)c2)c1	65.4%	28.1%	86.4%	62.1%	65.6%	45.9%	44.3%	55.1%	61.7%	47.7%
Cc1nc2cncc(C#Cc3cncc(C(=O)Nc4ccc(CN5CCN(C)CC5)c(C(F)(F)F)c4)c3)c2nc1C	17.5%	7.52% (active)	-38.8% (active)	-49.4% (active)	-26.2% (active)	16.1%	20.5%	-41.9% (active)	14%	-24.8% (active)
CCCCCCCCCCCC(=O)NCCC[N+](C)(C)CC(=O)[O-]	101%	83.3%	108%	90.5%	77.2%	85.5%	101%	94.3%	98.3%	98.6%
O=C(CN1CCN(c2cc3c(cc2F)c(=O)c(C(=O)N/N=C/c2ccccc2O)cn3C2CC2)CC1)N/N=C\c1ccccc1O	21.2%	8.3% (active)	22.3%	25.3%	27.9%	16.6%	21.5%	11.1%	20%	-27.6% (active)
CC(C)C(C(=O)NCCN1CCOCC1)N1C(=O)/C(=C/c2ccc(Br)cc2)SC1=S (stereo not given)	108%	96%	106%	108%	125%	94.2%	102%	98.6%	106%	90.7%
COc1cc(-c2nc(N=Nc3c(O)[nH]c4ccc(Br)cc34)[nH]c(=O)c2C#N)cc(OC)c1OC	103%	90.9%	94.9%	93.9%	102%	101%	91.1%	96%	91.9%	97.1%
CN1CCN(Cc2ccc(NC(=O)c3cncc(C#Cc4cnc(N)c5ccncc45)c3)cc2C(F)(F)F)CC1	22.2%	-16.8% (active)	-44.5% (active)	-33.7% (active)	-30.1% (active)	24.5%	20.8%	-20.6% (active)	23.8%	2.43% (active)
O=C(NNC(=O)N1c2ccccc2C=Cc2ccccc21)c1ccccc1	107%	101%	117%	111%	106%	98.4%	95.7%	102%	108%	110%
O=[N+]([O-])c1ccc(Sc2ncccn2)c([N+](=O)[O-])c1	11.1%	12.7%	75.8%	68.6%	-38.6% (active)	52.8%	111%	96.7%	29.4%	62.5%
CC(C)(C)OC(=O)NC(CSCc1ccccc1)C(=O)ON1C(=O)CCC1=O (stereo not given)	112%	100%	101%	111%	124%	102%	124%	99.5%	99.8%	104%
COC(=O)c1nc(-c2ccccc2)oc1S(=O)(=O)N1CCN(c2cccc(Cl)c2)CC1	92.7%	38.8%	100%	73.5%	84%	80.7%	90.8%	105%	80.2%	86.9%
COc1cc2c(c(OC)c1OC)-c1ccc(N)c(=O)cc1[C@@H](NC(C)=O)CC2	-28.8% (active)	17.3%	58.4%	-9.55% (active)	-5.16% (active)	17.9%	17.7%	-14% (active)	61.2%	-21.8% (active)
CC1=C(C#N)C(=O)NC(C)C1 (stereo not given)	111%	116%	102%	105%	107%	104%	99.9%	97.9%	102%	96.2%
C=C1C(=O)O[C@H]2[C@H]1CC/C(Cn1cc(CNC(=O)c3cc4ccccc4[nH]3)nn1)=C\CC[C@@]1(C)O[C@@H]21	52.2%	2.12% (active)	0.0965% (active)	60.9%	24.5%	68.5%	110%	6.92% (active)	61.7%	57.8%
O=C(c1c[nH]c(=O)c(-c2ccccc2)c1)c1ccccc1O	99.7%	78.4%	92.5%	98.5%	82.1%	91.5%	92.2%	108%	85.7%	105%
CCOC(=O)c1c(/N=C2\SC(=O)/C(=C\C(=O)OC)N2NC)sc2c1CCN(C(=O)OCC)C2	101%	99.9%	101%	100%	106%	96.2%	98.7%	96.9%	101%	91.7%
CCOC(=O)C1CCNC(=O)C1=O (stereo not given)	115%	109%	126%	106%	108%	108%	122%	112%	126%	108%
COc1ccc(S(=O)(=O)NCCCNc2nccc(-c3c(-c4cccc([N+](=O)[O-])c4)nc4sccn34)n2)cc1	51.6%	28.7%	58%	59.5%	67.1%	49%	43.7%	75.6%	53%	41.6%
COc1ccc2c(c1)C(c1cc(OC)c3c(c1)OCO3)C1=C(COC1=O)N2 (stereo not given)	3.41% (active)	12%	54.2%	24.4%	-8.85% (active)	32.2%	1.56% (active)	5.62% (active)	66.1%	5.65% (active)
COc1ccc2c(c1)OC1=C(C(=O)OC1)C2c1cc(OC)c2c(c1)OCO2 (stereo not given)	-17.9% (active)	7.46% (active)	51.2%	9.12% (active)	16.5%	19.7%	9.01% (active)	1.82% (active)	67.8%	7.05% (active)
CCCCNC(=O)Oc1ccc(/C(=C(\C)c2ccccc2)c2ccc(OCCN(CC)CC)cc2)cc1	89.3%	8.28% (active)	76.1%	103%	52.8%	68.5%	91.1%	48.3%	19.3%	6.41% (active)
NC1N=C(SCC(=O)N2CCN(c3cc4c(cc3F)c(=O)c(C(=O)O)cn4C3CC3)CC2)NC(=O)/C1=C/c1ccc(Cl)cc1 (stereo not given)	112%	99.2%	108%	104%	110%	96.2%	94.4%	97.8%	105%	104%
